Values without a mark were called inactive. Results filed as inconclusive are left out. Active and inactive are the calls of the source. Unless noted, the call rests on the fitted dose curve; in most records, active means well fitted curve in the direction sought with a large enough effect; inconclusive means small, poorly fitted or top-dose-only effect, or another doubt; inactive means no such curve, though single readings can be large; an effect the other way counts as inactive or inconclusive.

Assay [1] concerns the target Tyrosine-protein kinase Yes (Homo sapiens) (UniProt P07947). The assay can be described thus: qHTS for small molecule inhibitors of Yes1 kinase: Primary Screen (AID 686947). Further: potency means the concentration at half of the fitted maximal effect; nearly all actives have a fitted effect of over 60% in size. The following applies: Yes1 kinase biochemical qHTS inhibition. An outline of the steps:
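In this qHTS format, inhibition is expressed relative to DMSO controls with enzyme (maximum) and without enzyme (minimum). The 60 min room-temperature reaction uses 0.1 mM ATP, with ADP detected by luminescence.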

Assay [2] can be described thus: qHTS for small molecule inhibitors of Yes1 kinase: Counter Assay (AID 686950).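 Further: no kinase present so only ADP-Glo detection of a fixed ADP amount is tested; luminescence from ADP-Glo reporting ADP in a fixed ATP and ADP mixture; series mostly up to about 77 µM; 0% = DMSO wells with ATP plus ADP and -100% = ATP-only wells without ADP.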 An outline of the steps: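 Measuring interference with ADP-Glo, the assay ran 60 min at room temperature on an ATP/ADP mix lacking enzyme. Values were normalized to ATP-plus-ADP (maximum) and ATP-only (minimum) DMSO controls.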
A general note: Quantitative high-throughput screening tests each substance at several concentrations.

For assay [3], the target named is Arylsulfatase A (Homo sapiens) (UniProt P15289). The assay can be described thus: qHTS screen for enhancers of Arylsulfatase A (ASA1): LOPAC Validation Assay (AID 720538). Further: potency means the concentration at half of the fitted maximal effect. The procedure, abridged: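 MLD patient fibroblasts (SV40, ASA-I179S), 1536-well; adhere 6 hrs; cpd 48h, 37 degree C, 5% CO2; pNCS 0.5mM final in lysis buffer, 14h RT; stop 1N NaOH final; fluor. Ex525/Em598.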
Chain of Arylsulfatase A (Homo sapiens) (P15289 whole entry, looked up): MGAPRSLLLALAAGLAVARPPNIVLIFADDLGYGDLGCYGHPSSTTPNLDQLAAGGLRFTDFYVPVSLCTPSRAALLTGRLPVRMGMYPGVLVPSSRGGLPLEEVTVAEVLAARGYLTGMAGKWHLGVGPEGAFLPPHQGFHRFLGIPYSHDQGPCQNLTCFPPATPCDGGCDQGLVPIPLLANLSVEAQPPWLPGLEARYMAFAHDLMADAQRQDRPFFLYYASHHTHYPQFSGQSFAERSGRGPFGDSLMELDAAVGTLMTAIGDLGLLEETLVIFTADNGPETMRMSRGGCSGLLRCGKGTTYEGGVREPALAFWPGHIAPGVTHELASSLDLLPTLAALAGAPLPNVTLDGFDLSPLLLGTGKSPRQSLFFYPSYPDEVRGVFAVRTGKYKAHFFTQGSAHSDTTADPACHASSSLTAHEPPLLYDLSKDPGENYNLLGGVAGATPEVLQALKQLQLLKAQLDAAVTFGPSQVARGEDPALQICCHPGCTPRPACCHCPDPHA

A short description of assay [4]: qHTS for compounds that reverse cellular toxicity of Amyloid beta (A-beta) peptide in yeast: LOPAC Validation Assay (AID 720559).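 Further: plate controls were DMSO for no effect and equimolar ferric chloride plus clioquinol rescue for full effect.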 The procedure, abridged: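 Medium dispensed, compounds pinned, A-beta yeast suspension added; plates held at 30 C for 48 hr; absorbance measured at 600 nm to gauge growth; values scaled between DMSO and FeCl3/clioquinol (equimolar) controls.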

A short description of assay [5]: qHTS for Activators of Parkin Expression: LOPAC Validation Assay (NLuc Reporter) (AID 720572). An outline of the steps:
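Cells harboring the Parkin-promoter coincidence reporter were treated for 24 h at seven concentrations. NLuc output was measured sequentially after the FLuc channel and scaled between DMSO and positive control values.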

The target of assay [6] is T1, Hexokinase-4 (Homo sapiens) + Glucokinase regulatory protein (Homo sapiens) (UniProt P35557+Q14397). Put plainly: qHTS assay for inhibitors of recombinant human GCK-GKRP interaction: Diaphorase-coupled assay (AID 743205). An outline of the steps: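 25 mM Hepes pH 7.6, 5 mM glucose, 0.4 mM ATP, 4 U/ml G6PDH; 10 nM each GST-GCK/FLAG-GKRP. Kinetic fluorescence read, 1/min × 30 min. Normalized: DMSO ± enzyme = max/min.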
T1 sequence (P35557 whole entry, looked up): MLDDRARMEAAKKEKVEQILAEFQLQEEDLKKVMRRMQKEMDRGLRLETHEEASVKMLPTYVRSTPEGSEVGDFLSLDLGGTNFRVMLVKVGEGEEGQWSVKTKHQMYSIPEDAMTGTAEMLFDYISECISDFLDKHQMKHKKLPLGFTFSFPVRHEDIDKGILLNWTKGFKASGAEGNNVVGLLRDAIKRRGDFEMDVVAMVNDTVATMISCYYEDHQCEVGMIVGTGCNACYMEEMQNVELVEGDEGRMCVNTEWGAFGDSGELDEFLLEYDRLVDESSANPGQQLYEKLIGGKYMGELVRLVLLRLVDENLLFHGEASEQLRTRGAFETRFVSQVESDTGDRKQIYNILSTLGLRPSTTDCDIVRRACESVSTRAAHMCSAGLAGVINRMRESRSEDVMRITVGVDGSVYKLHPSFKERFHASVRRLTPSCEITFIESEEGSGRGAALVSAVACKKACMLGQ
T1 sequence (Q14397 whole entry, looked up): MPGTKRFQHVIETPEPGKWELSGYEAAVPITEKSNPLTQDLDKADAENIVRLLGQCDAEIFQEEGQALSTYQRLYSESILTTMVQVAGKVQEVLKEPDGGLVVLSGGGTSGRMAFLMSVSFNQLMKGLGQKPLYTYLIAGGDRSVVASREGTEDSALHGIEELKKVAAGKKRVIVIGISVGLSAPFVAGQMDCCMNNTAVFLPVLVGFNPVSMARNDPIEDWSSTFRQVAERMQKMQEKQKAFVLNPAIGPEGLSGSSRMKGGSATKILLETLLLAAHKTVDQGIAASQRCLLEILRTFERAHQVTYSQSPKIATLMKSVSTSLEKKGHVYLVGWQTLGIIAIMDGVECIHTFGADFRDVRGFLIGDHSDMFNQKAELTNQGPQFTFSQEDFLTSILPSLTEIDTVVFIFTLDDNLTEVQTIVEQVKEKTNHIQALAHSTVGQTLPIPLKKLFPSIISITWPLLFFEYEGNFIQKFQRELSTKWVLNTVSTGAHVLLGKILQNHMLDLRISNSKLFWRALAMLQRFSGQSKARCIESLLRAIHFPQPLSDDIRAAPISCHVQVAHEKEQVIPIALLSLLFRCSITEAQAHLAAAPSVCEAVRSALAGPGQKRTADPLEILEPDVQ

Assay [7] has as its target T1, Hexokinase-4 (Homo sapiens) + Glucokinase regulatory protein (Homo sapiens). Put plainly: qHTS assay for inhibitors of recombinant human GCK-GKRP interaction: ADP-Glo assay (AID 743206).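 Further: plate controls were DMSO plus enzyme for no effect and no enzyme for full effect.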 The procedure, abridged: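 Pin-transferred compounds meet a 15 nM GST-GCK/15 nM FLAG-GKRP/2 uM S6P mix (dispense concentrations). ATP is then added to 0.4 mM final with 5 mM glucose, and the reaction runs 60 min at room temperature. ADP is quantified luminescently.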

Assay [8] has the same target. Put plainly: qHTS assay for inhibitors of recombinant human GCK-GKRP interaction: HTRF assay (AID 743207).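 Further: 0% = DMSO with GCK present and -100% = DMSO wells lacking GCK.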 The procedure, abridged: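 5 nM GST-GCK + 5 nM FLAG-GKRP + 2 uM S6P, pH 7.1 buffer (25 mM Hepes, 2 mM MgCl2, 25 mM KCl, 1 mM DTT, Tween/BSA); pin-transferred cpd; anti-FLAG XL665/anti-GST K; 60 min RT; HTRF.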
Assay [9] can be described thus: qHTS Assay for Identifying Gametocytocidal Compounds (AID 743244).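 Further: on the % scale 0 is the no-effect control and ±100 the full control effect; actives lower the fluorescent signal which means gametocytes are killed.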 The following applies: P. falciparum 3D7 stage III-V gametocytes, alamarBlue, 72 h; max response: stronger effect = lower value. An outline of the steps: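 Using 20,000 stage III–V 3D7 gametocytes per well, compounds were incubated 72 h under 37 °C/5% CO2. Viability was then assessed by 24 h alamarBlue reduction, measured fluorometrically at 525/598 nm.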

The nature of assay [10]: qHTS for Activators of Parkin Expression: LOPAC Validation Assay (FLuc Reporter) (AID 720573). An outline of the steps: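 Cells seeded, 24 h; compounds pinned, 7-pt dose response; 24 h at 37 C/5% CO2; volume reduced; FLuc reagent 10 min RT; luminescence read. Normalization: DMSO = 0, positive control = 100%.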
In assay [11] the target is Nuclear receptor ROR-gamma (Homo sapiens) (UniProt P51449). The assay can be described thus: qHTS assay for small molecule antagonists of the retinoid-related orphan receptor gamma (ROR-gamma) signaling pathway (AID 651802).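 Further: CHO cells with doxycycline-induced ROR-gamma expression; luciferase reporter luminescence driven by ROR response element; series mostly up to about 92 µM; on the % scale 0 is the no-effect control and ±100 the full control effect; nearly all actives have a fitted effect of over 60% in size.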 The procedure, abridged: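 Luciferase read-out: ONE-Glo luminescence after 30 min at room temperature, following 16hr doxycycline induction at 37C, 5% CO2 of CHO cells with TET-inducible ROR and RORE-LUC reporter; decreased luminescence = reduced reporter activity.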
Chain of Nuclear receptor ROR-gamma (Homo sapiens) (P51449 whole entry, looked up): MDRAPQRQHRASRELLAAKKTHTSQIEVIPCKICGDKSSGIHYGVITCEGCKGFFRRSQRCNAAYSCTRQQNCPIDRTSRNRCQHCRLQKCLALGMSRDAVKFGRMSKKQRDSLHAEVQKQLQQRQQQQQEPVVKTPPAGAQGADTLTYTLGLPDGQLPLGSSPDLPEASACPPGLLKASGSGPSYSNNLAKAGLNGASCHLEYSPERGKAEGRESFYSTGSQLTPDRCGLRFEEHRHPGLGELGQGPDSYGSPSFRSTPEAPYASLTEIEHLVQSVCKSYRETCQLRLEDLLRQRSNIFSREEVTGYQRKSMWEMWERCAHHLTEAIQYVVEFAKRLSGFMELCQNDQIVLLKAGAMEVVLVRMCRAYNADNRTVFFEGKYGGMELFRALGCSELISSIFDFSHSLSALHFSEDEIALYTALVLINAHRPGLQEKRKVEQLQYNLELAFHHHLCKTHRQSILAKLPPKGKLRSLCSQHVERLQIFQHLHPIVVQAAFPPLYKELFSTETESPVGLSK

Assay [12] is described as follows: qHTS assay for small molecule agonists of the antioxidant response element (ARE) signaling pathway measured by Nrf2-dependant transcriptional activity (AID 720636; active means well fitted curve in the direction sought with a large enough effect in the repeat runs; an effect the other way counts as inactive or inconclusive; further: % of control where 0% means no effect). An outline of the steps: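 ARE-luc HepG2 cells carrying an Nrf2-responsive luciferase reporter, in medium with 1% dialyzed FBS, exposed to compound for 16 hr at 37 C, 5% CO2. Luminescence read 30 min after ONE-Glo addition.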

Assay [13] can be described thus: qHTS assay for small molecule antagonists of the retinoid-related orphan receptor gamma (ROR-gamma) signaling pathway - cell viability counter screen (AID 720652; active means well fitted curve in the direction sought with a large enough effect in the repeat runs; an effect the other way counts as inactive or inconclusive;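 further: CHO reporter cells with doxycycline-induced ROR-gamma expression; series mostly up to about 92 µM; compound exposure lasted 16 hr before ATP read; on the % scale 0 is the no-effect control and ±100 the full control effect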). The procedure, abridged: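 CHO RORE-LUC/TET-ROR line, 1,000 cells/well, 37 C 5% CO2 5 hr; cpd or DMSO + doxycycline induction, 16 hr. CellTiter-Glo, 30 min RT, luminescence = ATP content.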
The nature of assay [14]: qHTS assay for small molecule agonists of the antioxidant response element (ARE) signaling pathway measured by Nrf2-dependant transcriptional activity - cell viability counter screen (AID 720653; active means well fitted curve in the direction sought with a large enough effect in the repeat runs; an effect the other way counts as inactive or inconclusive; further: on the % scale 0 is the no-effect control and ±100 the full control effect). The following applies: ARE-bla HepG2 viability, CellTiter-Glo ATP luminescence, 16 h; stronger effect = lower value. An outline of the steps: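 ARE-bla HepG2 cells (2,000/well) rested 5 hrs at 37C/5% CO2, then exposed to compounds in DMSO for 16 hrs. Viability was read in the same wells as intracellular ATP by luminescence, 30 min at room temperature after reagent addition.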

The nature of assay [15]: qHTS assay for cell viability of HEK293 cells (AID 743288). Further: on the % scale 0 is the no-effect control and ±100 the full control effect; nearly all actives have a fitted effect of over 50% in size. The following applies: ATP luminescence (CellTiter-Glo), 18 h; max response: stronger effect = lower value. The procedure, abridged: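 Viable-cell counts were inferred from luciferase-based ATP content in HEK293 cells seeded at 2,000/well, pre-incubated ≥5 h, then dosed with DMSO-solubilised compounds for 18 h at 37 C.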

Assay [16] can be described thus: qHTS assay for cell viability of the p53RE-bla HCT-116 cell line (AID 743292). Further: on the % scale 0 is the no-effect control and ±100 the full control effect; nearly all actives have a fitted effect of over 55% in size. An outline of the steps: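 CellSensor p53RE-bla HCT-116 cells (4,000/well) pre-incubated 5 h at 37 C, then exposed to compounds in DMSO for 16 h at 37 C. Viability read as ATP content by CellTiter-Glo luminescence after 30 min at room temperature.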

Chain of Tyrosine-protein kinase Yes (Homo sapiens) (P07947 whole entry, looked up): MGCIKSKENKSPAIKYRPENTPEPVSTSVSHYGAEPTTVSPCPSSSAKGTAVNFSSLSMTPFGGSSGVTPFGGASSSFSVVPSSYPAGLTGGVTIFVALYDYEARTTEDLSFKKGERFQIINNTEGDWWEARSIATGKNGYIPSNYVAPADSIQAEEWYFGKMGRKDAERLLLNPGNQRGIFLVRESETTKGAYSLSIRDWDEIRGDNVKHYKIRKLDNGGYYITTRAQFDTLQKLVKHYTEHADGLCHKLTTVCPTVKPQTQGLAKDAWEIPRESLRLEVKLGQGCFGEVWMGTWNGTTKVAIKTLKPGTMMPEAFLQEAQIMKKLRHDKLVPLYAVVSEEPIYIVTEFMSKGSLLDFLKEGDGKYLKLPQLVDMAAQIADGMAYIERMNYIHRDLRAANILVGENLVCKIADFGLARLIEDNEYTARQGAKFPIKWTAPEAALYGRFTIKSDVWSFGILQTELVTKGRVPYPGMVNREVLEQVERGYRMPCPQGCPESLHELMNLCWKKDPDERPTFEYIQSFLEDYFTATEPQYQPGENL

With `CN(C)S(=O)(=O)c1ccc2c(c1)/C(=C/c1cc3c([nH]1)CCCC3)C(=O)N2`, in [1], the Potency was 0.0972 µM (active). The call in assay [2] and in assay [4] was inactive. Besides, the Potency entry in [3], in assay [5], in assay [6], in assay [7] and in assay [8] was “inactive” each time. Moreover, the max response in assay [9] was -2.03%.

`CCCCCCCCCC(=O)NC(CN1CCOCC1)[C@H](O)c1ccccc1` (some centres not stated): the Potency result in assay [3], in assay [5], in assay [10], in [6] and in assay [7] was “inactive” in each case. The result in [4] was inactive.

For the molecule `O=c1onc2cnc3ccccc3n12`, the Potency result in assay [3], in assay [5], in assay [10], in [6] and in assay [7] was “inactive” each time. In addition, the molecule was called inactive in assay [4].

`CN1CCCC1CCOC(C)(c1ccccc1)c1ccc(Cl)cc1` (configuration not stated): the Potency result in [3], in assay [5], in [10], in assay [6] and in assay [7] was “inactive” throughout. Moreover, in [4], the call was inactive.

Turning to `Cc1cccc(C2CN(C)CCc3c2cc(O)c(O)c3Cl)c1` (configuration not stated), the Potency result in assay [3], in assay [5], in assay [10], in assay [6], in assay [7] and in assay [8] was “inactive” each time. Moreover, the molecule was called inactive in [4].

As for `c1ccc(C2CN3CCSC3=N2)cc1` (configuration not stated), the Potency result in assay [3], in [5], in assay [10], in assay [6], in [7] and in assay [8] was “inactive” in each case. Also, the outcome in assay [4] was inactive.

Take `CCn1c(=O)[nH]c2cc(Cl)c(Cl)cc21`: the Potency result in assay [3], in assay [5], in assay [10], in assay [6], in [7] and in assay [8] was “inactive” each time. The molecule was called inactive in [4].

Regarding `COc1cc(/C=C(\C#N)C(=O)c2ccc(O)c(O)c2)cc(I)c1O`, the Potency in [3] was 21.3 µM (active). Besides, in assay [4], the call was inactive. For the same molecule, the Potency entry in assay [5], in assay [10], in [6], in assay [7] and in [8] was “inactive” each time.

Regarding `CCCn1c(=O)c2[nH]c(C3CCCC3)nc2n(CCC)c1=O`, the Potency entry in assay [3], in assay [5], in assay [10], in assay [6], in [7] and in assay [8] was “inactive” throughout. In addition, the molecule was classed as inactive in assay [4].

Take `CC(=O)NNC(=O)N1Cc2ccccc2Oc2ccc(Cl)cc21`: the Potency entry in assay [3], in assay [5], in assay [10], in assay [6], in assay [7] and in [8] was “inactive” each time. Moreover, the result in [4] was inactive.

`COc1cc(CC(=O)O)ccc1O`: the Potency entry in [3], in [5], in assay [10], in [6], in assay [7] and in [8] was “inactive” in each case. For the same molecule, in assay [4], the outcome was inactive.

With `Nc1ncnc2c1ncn2C1CCCC1`, the Potency entry in assay [3], in assay [5], in assay [10], in [6], in assay [7] and in assay [8] was “inactive” throughout. Also, in assay [4], the outcome was inactive.

On to `N[C@H](C(=O)O)[C@H](Cc1ccccc1)C(=O)O`, for which the Potency entry in [3], in [5], in [10], in assay [6] and in assay [7] was “inactive” in each case. Further, the outcome in assay [4] was inactive.

`CC(=O)C(C)=O`: the molecule was classed as inactive in assay [11], in [4], in [12] and in assay [13]. The Potency entry in assay [5], in assay [10], in assay [6], in [7], in assay [8] and in [16] was “inactive” throughout. Further, the max response in [14] is -2.25%; in assay [9], 0.793%; in [15], -4.3%.

(Values after PubChem BioAssay (NCATS).)
